What all share (conditions): Compound concentration 20.0 uM
Test [1] has as its target Tyrosine-protein kinase ABL1 (Homo sapiens) (UniProt P00519).
Test [2] addresses Bromodomain-containing protein 4 (Homo sapiens) (UniProt O60885).
Test [3] addresses Cyclin-dependent kinase 2 (Homo sapiens) (UniProt P24941).
Test [4] deals with Casein kinase I isoform delta (Homo sapiens) (UniProt P48730).
Test [5] concerns the target Glycogen synthase kinase-3 beta (Homo sapiens) (UniProt P49841).
Test [6] concerns the target Mitogen-activated protein kinase 1 (Homo sapiens) (UniProt P28482).
Test [7] concerns the target T1, Aurora kinase A (Homo sapiens) (UniProt O14965).
T1 sequence (whole entry): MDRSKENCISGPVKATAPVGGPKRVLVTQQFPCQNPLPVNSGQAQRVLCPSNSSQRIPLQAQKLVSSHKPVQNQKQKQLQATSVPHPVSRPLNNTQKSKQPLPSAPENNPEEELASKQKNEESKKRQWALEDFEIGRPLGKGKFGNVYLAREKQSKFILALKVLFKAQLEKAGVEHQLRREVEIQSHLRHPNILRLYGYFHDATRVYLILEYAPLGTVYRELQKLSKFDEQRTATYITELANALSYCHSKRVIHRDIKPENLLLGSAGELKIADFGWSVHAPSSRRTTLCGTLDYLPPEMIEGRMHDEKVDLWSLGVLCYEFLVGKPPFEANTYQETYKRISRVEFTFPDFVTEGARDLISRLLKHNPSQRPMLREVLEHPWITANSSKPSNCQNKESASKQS

For test [8], the target named is T2, Transcription intermediary factor 1-alpha (Homo sapiens) (UniProt O15164).
T2 sequence (whole entry): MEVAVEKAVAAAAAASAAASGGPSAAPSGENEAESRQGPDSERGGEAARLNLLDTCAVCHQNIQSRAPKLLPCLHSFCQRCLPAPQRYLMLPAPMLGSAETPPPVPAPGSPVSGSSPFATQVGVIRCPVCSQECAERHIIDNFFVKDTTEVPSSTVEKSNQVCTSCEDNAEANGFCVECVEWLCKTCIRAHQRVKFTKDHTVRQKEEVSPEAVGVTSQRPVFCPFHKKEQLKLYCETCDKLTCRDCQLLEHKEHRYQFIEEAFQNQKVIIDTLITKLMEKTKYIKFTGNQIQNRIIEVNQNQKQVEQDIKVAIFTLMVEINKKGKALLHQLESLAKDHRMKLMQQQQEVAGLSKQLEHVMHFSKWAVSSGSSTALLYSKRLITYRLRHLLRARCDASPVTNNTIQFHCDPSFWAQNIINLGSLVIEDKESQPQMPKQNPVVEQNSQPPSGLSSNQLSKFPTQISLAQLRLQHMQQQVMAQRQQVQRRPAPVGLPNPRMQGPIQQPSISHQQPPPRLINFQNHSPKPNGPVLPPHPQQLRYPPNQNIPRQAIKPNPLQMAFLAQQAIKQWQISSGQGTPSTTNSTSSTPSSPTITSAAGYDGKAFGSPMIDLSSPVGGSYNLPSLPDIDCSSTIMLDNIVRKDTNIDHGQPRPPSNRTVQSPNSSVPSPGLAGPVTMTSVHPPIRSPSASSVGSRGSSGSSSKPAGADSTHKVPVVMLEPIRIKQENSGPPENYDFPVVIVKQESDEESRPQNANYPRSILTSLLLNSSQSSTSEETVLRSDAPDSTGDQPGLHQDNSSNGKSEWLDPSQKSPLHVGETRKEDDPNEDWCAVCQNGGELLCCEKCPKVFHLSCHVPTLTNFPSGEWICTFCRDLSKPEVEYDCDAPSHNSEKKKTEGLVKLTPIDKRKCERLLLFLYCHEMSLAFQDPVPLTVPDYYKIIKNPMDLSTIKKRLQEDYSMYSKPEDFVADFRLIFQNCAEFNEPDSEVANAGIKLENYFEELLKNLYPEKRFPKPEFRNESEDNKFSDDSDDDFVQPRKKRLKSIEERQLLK

Residues, ends and D or L forms follow the SMILES beside them. *: point of attachment. Cbz = O=C(OCc1ccccc1)*; CH2F = FC*

Chain of Glycogen synthase kinase-3 beta (Homo sapiens) (P49841 whole entry, looked up): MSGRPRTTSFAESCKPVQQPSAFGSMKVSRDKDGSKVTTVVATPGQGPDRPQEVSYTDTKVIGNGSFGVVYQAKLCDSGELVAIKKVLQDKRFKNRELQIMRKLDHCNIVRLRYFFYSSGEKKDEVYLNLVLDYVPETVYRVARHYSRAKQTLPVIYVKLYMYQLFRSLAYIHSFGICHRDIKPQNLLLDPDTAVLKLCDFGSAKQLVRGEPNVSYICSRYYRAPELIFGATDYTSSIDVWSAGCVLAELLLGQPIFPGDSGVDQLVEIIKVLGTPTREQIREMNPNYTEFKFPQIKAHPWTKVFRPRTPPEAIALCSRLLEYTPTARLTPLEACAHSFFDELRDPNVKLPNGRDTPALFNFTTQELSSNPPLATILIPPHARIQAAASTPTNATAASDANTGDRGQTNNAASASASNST
Chain of Mitogen-activated protein kinase 1 (Homo sapiens) (P28482 whole entry): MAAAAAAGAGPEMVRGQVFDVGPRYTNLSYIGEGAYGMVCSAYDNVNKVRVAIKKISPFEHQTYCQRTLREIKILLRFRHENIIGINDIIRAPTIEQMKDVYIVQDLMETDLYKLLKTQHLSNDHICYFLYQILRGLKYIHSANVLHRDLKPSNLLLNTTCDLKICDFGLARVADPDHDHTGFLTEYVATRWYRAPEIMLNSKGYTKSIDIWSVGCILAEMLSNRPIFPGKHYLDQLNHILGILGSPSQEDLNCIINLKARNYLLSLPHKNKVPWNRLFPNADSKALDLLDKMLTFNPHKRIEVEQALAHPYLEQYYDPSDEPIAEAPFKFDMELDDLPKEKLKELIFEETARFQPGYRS
Chain of Casein kinase I isoform delta (Homo sapiens) (P48730 whole entry, looked up, canonical isoform): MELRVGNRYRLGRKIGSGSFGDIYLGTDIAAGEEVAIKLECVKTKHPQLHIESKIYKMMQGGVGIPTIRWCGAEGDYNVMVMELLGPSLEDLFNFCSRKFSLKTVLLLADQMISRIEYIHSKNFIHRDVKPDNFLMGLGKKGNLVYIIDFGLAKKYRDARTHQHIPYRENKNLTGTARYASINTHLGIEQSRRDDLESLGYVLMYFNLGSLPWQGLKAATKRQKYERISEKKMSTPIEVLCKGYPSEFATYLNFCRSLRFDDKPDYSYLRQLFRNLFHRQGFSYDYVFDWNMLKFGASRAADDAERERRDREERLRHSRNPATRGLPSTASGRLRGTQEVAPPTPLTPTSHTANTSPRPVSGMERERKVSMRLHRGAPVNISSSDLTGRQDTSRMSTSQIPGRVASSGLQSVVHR
Chain of Tyrosine-protein kinase ABL1 (Homo sapiens) (P00519 whole entry): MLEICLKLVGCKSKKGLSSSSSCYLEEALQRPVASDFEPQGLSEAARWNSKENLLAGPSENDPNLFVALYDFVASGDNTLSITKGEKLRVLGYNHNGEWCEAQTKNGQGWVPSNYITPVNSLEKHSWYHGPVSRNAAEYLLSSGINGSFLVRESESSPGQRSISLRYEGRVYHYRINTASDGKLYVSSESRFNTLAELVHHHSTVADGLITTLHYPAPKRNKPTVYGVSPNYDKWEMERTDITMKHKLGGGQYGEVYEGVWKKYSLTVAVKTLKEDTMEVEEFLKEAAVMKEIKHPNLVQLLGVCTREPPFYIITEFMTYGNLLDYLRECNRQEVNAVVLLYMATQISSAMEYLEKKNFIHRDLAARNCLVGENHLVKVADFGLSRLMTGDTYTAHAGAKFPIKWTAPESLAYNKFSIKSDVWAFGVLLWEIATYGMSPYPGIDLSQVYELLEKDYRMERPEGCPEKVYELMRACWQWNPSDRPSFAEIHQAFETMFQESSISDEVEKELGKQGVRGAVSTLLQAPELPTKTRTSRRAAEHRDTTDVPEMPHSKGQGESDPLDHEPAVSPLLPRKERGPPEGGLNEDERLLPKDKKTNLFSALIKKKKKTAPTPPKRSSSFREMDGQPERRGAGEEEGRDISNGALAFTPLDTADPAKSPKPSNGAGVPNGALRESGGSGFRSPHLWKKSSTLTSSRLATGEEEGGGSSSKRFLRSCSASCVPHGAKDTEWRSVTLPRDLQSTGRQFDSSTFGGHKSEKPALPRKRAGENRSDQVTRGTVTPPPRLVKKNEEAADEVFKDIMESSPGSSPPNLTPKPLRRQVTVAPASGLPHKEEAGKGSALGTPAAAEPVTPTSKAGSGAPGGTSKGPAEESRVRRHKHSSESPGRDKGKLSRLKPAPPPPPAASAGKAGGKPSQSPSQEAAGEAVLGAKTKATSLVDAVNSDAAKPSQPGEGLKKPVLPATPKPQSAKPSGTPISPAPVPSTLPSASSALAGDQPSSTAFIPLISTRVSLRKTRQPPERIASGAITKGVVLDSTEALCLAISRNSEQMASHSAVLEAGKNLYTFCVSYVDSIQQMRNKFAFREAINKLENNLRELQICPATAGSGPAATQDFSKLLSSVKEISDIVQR

A word on the ΔTm: it is the change in melting temperature against a reference sample. For the molecule `CC(C)Oc1ccc2c(=O)[nH]c3sccc3c2c1`, the ΔTm in test [1] was 2.81 °C; in test [2], -1.93 °C; in test [3], 0.87 °C; in test [4] it was 1.82 °C; in test [5] it was 0.89 °C; in test [6], 0.11 °C. Also, the ΔTm in test [7] is -0.48 °C; in test [8], -0.42 °C.

In the case of `COc1cccc(-c2nccc3c2CN(c2ccccc2)C3=O)c1`, the ΔTm in test [1] is 0.76 °C; in test [2], -1.35 °C; in test [3], -1.3 °C; in test [4], 0.41 °C; in test [5], -2.56 °C; in test [6] it was -4.49 °C. Besides, the results for the ΔTm in test [7] and in test [8] were -4.93 °C and -1.44 °C, respectively.

Turning to `C[C@@H](COCCC(=O)N1CCN(c2ncc(C(F)(F)F)cn2)CC1)Nc1cn[nH]c(=O)c1C(F)(F)F`, the ΔTm in test [1] was 0.66 °C; in test [2] it was -3.06 °C; in test [3], -0.01 °C; in test [4], -0.13 °C; in test [5] it was 0 °C; in test [6] it was 0.21 °C. In addition, the shift in melting temperature (ΔTm) is -2.44 °C in test [7] and -0.58 °C in test [8].

As for `O=C(c1cc(Cc2n[nH]c(=O)c3ccccc23)ccc1F)N1CCn2nc(C(F)(F)F)nc2C1`, the ΔTm is 0.72 °C in test [1]; -2.42 °C in test [2]; 0.1 °C in test [3]; -0.28 °C in test [4]; -0.21 °C in test [5]; 0.61 °C in test [6]. Moreover, the ΔTm is -2.34 °C in test [7] and -0.51 °C in test [8].

In the case of `CCC[C@H]1CNCc2c1[nH]c(=O)c(C#N)c2N1CCC2(CC1)CC2`, the ΔTm in test [1] was 0.01 °C; in test [2] it was -1.65 °C; in test [3], -0.06 °C; in test [4] it was 0.15 °C; in test [5], -0.31 °C; in test [6], -0.08 °C. Besides, the ΔTm in test [7] is -0.93 °C; in test [8], -1.34 °C.

On to `Cn1cc(NC(=O)c2cc(F)cc(F)c2)c(C(=O)NC2CCNCC2)n1`, for which the ΔTm in test [1] was 0.23 °C; in test [2], -2.12 °C; in test [3] it was -0.02 °C; in test [4], 1.02 °C; in test [5], -0.14 °C; in test [6], -0.35 °C. Moreover, the thermal shift (ΔTm) in test [7] is -0.65 °C; in test [8], -0.68 °C.

On to `CCCC1O[C@@H]2C[C@H]3[C@@H]4CCC5=CC(=O)C=C[C@]5(C)[C@H]4[C@@H](O)C[C@]3(C)[C@]2(C(=O)CO)O1` (stereo partly specified), for which the ΔTm is 0.48 °C in test [1]; -1.67 °C in test [2]; 0.01 °C in test [3]; -0.03 °C in test [4]; -0.4 °C in test [5]; -0.27 °C in test [6]. In addition, the figures for the ΔTm in test [7] and in test [8] were -0.16 °C and -0.81 °C, respectively.

Consider `O=C(O)C1=CCCN(CCON=C(c2ccccc2)c2ccccc2)C1`, for which the ΔTm in test [1] is 0.08 °C; in test [2], -0.61 °C; in test [3], 0.73 °C; in test [4], -0.14 °C; in test [5] it was 0 °C; in test [6], 0.02 °C. The figures for the ΔTm in test [7] and in test [8] were -1.31 °C and 1.41 °C, respectively.

Turning to `COC(=O)CC[C@H](NC(=O)[C@H](Cc1c[nH]c2ccccc12)NC(=O)OCc1ccccc1)C(=O)N[C@@H](Cc1cnc[nH]1)C(=O)N[C@@H](CC(=O)OC)C(=O)CF` (Cbz-WE(OMe)HD(OMe)-CH2F), the ΔTm in test [1] is 0.62 °C; in test [2] it was -1.63 °C; in test [3], 0.18 °C; in test [4], 0.21 °C; in test [5], -0.68 °C; in test [6], -0.1 °C. The ΔTm is -0.45 °C in test [7] and -0.87 °C in test [8].

For the molecule `Cc1c(Nc2ccc(S(=O)(=O)N3CCN(C)CC3)cc2F)nc2ccc(-c3cnn(C4CC4)c3)cn2c1=O`, the ΔTm is 0.73 °C in test [1]; -2.59 °C in test [2]; 0.26 °C in test [3]; -0.28 °C in test [4]; 0.08 °C in test [5]; 0.06 °C in test [6]. Also, the ΔTm is -1.87 °C in test [7] and -1.92 °C in test [8].

As to `CNCc1ccc(-c2cc3cc(F)cc(C(N)=O)c3o2)cc1`, the ΔTm in test [1] is 0.6 °C; in test [2], -0.09 °C; in test [3] it was 1.2 °C; in test [4], 0.55 °C; in test [5] it was 0.51 °C; in test [6], 0.83 °C. The values for the ΔTm in test [7] and in test [8] were -1.29 °C and 0.67 °C, respectively.

For `C[C@H](NC(=O)[C@H](Cc1ccccc1)NC(=O)OCc1ccccc1)C(=O)CF`, the ΔTm was 0.31 °C in test [1]; -2.33 °C in test [2]; 0.15 °C in test [3]; 0.19 °C in test [4]; -0.61 °C in test [5]; -0.19 °C in test [6]. Also, the figures for the ΔTm in test [7] and in test [8] were -0.86 °C and -1.01 °C, respectively.

The values are drawn from ChEMBL document CHEMBL5724796, “Tm Shift (DSF) assay results for EUbOPEN Chemogenomics Library” (2024).
